Results filed as inconclusive are left out. Active and inactive are the calls of the source. Calls follow the shape of the full dose curve.

Vitamin D3 receptor (Homo sapiens), sequence (P11473 whole entry, looked up): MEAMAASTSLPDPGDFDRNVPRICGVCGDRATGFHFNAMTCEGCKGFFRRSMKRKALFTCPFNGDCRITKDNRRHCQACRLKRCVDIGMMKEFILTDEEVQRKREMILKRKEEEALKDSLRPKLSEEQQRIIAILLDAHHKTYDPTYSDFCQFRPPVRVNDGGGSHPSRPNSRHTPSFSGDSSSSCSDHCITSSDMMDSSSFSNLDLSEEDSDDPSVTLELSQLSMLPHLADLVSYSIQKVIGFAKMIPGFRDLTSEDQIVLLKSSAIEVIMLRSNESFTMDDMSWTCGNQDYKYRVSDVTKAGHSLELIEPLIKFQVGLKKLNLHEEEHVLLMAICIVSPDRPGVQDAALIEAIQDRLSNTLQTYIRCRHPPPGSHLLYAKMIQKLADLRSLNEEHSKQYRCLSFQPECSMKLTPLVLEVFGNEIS

This experiment addresses Vitamin D3 receptor (Homo sapiens) (UniProt P11473). Kind of experiment: qHTS assay to identify small molecule agonists of the vitamin D receptor (VDR) signaling pathway (AID 743222). The settings on record: HEK293T VDR-UAS-bla, beta-lactamase FRET ratio, 16 h; series mostly up to 63.5 µM. In a few lines: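 Following 4 h attachment at 37C, VDR-bla cells (2,000 per well) received DMSO-dissolved compounds or controls. After 16 h incubation, LiveBLAzer B/G FRET substrate was added and fluorescence read 2 h later at room temperature.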
For the compound `CN(C)C(=O)NC1(c2ccccc2)CCN(CCC[C@]2(c3ccc(Cl)c(Cl)c3)CCCN(C(=O)c3ccccc3)C2)CC1`, the result was inactive.

For `COc1ccc2nc(NC(=O)Nc3ccccc3)sc2c1`, the outcome was inactive.

For `CCCCCCCCCCCCCCCCOP(=O)([O-])OCC[N+](C)(C)C`, the outcome was inactive.

As for `CCCCC(=O)O[C@]1(C(=O)CO)[C@H](C)C[C@H]2[C@@H]3CCC4=CC(=O)C=C[C@]4(C)[C@@]3(F)[C@@H](O)C[C@@]21C`, the result was inactive.

In the case of `CCCCCCCCCCCCOCCOS(=O)(=O)O`, the outcome was inactive.

As for `CCOc1ccc(NC(N)=O)cc1`, the outcome was inactive.

`O=C(O)c1ccccc1Nc1cc(Cl)ccc1C(=O)O`: the outcome was inactive.

With `CC1(C)O[C@@H]2C[C@H]3[C@@H]4CCC5=CC(=O)CC[C@]5(C)[C@@]4(F)[C@@H](O)C[C@]3(C)[C@]2(C(=O)CCl)O1`, the result was inactive.

`Clc1cccc(-c2cc(Cl)cc(Cl)c2)c1`: the outcome was inactive.

Consider `CCCCCCOc1ccc(N)cc1`, for which the outcome was inactive.

`CCOc1ccccc1N`: the result was inactive.

For the compound `OCCN(CCO)CCN(CCO)CCO`, the result was inactive.

Regarding `CCCCCCCCc1ccc(S(=O)(=O)O)cc1`, the outcome was inactive.

As for `CC(=O)Nc1ccc(C)c(Cl)c1`, the result was inactive.

Regarding `O=CCCc1ccccc1`, the outcome was inactive.

As to `CC(C)NC[C@@H](O)COc1cccc2ccccc12`, the result was inactive.

Take `COc1cc(Cl)ccc1Cl`: the outcome was inactive.

Take `COc1ccc(Nc2ccc(OC)cc2)cc1`: the outcome was inactive.

The values are drawn from PubChem BioAssay (Tox21).
